The panel holds about 83,000 compounds, 20% with a hit somewhere; the sample as a whole holds those more often.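 Note: values are percent growth. 100 is the growth of untreated cells, values between 100 and 0 indicate rising inhibition; between -100 and 0 indicates cell death.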 Values without a mark were called inactive. The source made the active and inactive calls. Rule for the calls: active = growth percent below 10; inactive = the rest.
What was measured:
Assay in all cases: NCI-60 one-dose screen, 48 h (100 = growth as untreated, 0 = no growth, -100 = all killed)
Details in all cases: 10 µM unless noted
[1] = tested on: NCI-H23 lung
[2] = tested on: NCI-H226 lung
[3] = tested on: NCI-H322M lung
[4] = tested on: HOP-62 NSCLC
[5] = tested on: NCI-H460 lung
[6] = tested on: HOP-92 NSCLC
[7] = tested on: NCI-H522 lung
[8] = tested on: A549/ATCC NSCLC
[9] = tested on: 786-0 renal
[10] = tested on: DU-145 prostate
[11] = tested on: K-562 leukemia
[12] = tested on: MALME-3M melanoma
[13] = tested on: MDA-MB-231 breast
[14] = tested on: RXF 393 renal
[15] = tested on: SF-268 CNS
[16] = tested on: SF-295 CNS
[17] = tested on: SF-539 CNS
[18] = tested on: UACC-257 melanoma
[19] = tested on: M14 melanoma

| SMILES | growth [1] | growth [2] | growth [3] | growth [4] | growth [5] | growth [6] | growth [7] | growth [8] | growth [9] | growth [10] | growth [11] | growth [12] | growth [13] | growth [14] | growth [15] | growth [16] | growth [17] | growth [18] | growth [19] |
| --- | --- | --- | --- | --- | --- | --- | --- | --- | --- | --- | --- | --- | --- | --- | --- | --- | --- | --- | --- |
| COc1cccc(CCC2CCCN(c3cc(C)nc(N)n3)C2)c1 (centres undefined) | 22.1% | 55.9% | 40% | 59.4% | 14.3% | 23% | 2.3% (active) | 29.1% | 19% | 25.9% | 10.9% | 55.2% | 22.7% | 22.3% | 42.6% | 14.7% | 10.1% | 44.5% | 6.51% (active) |
| CCOc1ccc(-c2nc3ccc(-c4nc5ccc(N6CCN(C)CC6)cc5[nH]4)cc3[nH]2)cc1OCC | -7.66% (active) | -8.92% (active) | 42.1% | 16.7% | 17.2% | 48.8% | -18.2% (active) | 79.2% | 22.3% | 11.1% | 12.8% | -34.7% (active) | 19.4% | -37.8% (active) | 19.3% | 27.2% | -42.7% (active) | 6.87% (active) | 10% |
| CCc1nc2ccccc2[nH]1 | 104% | 99.7% | 110% | 105% | 102% | 99.7% | 103% | 107% | 112% | 125% | 102% | 122% | 103% | 113% | 103% | 119% | 104% | 102% | 99.8% |
| COc1cc2c(cc1OC)-c1ccc3cc4c(cc3c1N(CCN(C)C)C2)OCO4 | -8.26% (active) | -84.7% (active) | -3.14% (active) | -21.6% (active) | -34.2% (active) | -5.08% (active) | -44.9% (active) | -57.3% (active) | -87.7% (active) | 6.23% (active) | 2.7% (active) | 24.3% | -2.8% (active) | -32.7% (active) | 23.6% | -6.18% (active) | -7.83% (active) | 10.4% | -7.62% (active) |
| Oc1ccccc1-c1nc2ccccn2c1NCCN1CCOCC1 | 100% | 101% | 91.7% | 76.8% | 99.2% | 85.2% | 84% | 91.9% | 92.4% | 102% | 83% | 96.2% | 92.7% | 109% | 96.1% | 98% | 97.2% | 96.2% | 96.5% |
| CSc1ccc(Cl)c(C(=O)Nc2sccc2C(N)=O)c1 | 97.9% | 79.9% | 124% | 107% | 101% | 75.6% | 92.2% | 85.6% | 94.2% | 102% | 110% | 141% | 99% | 60.2% | 93.7% | 123% | 99.8% | 104% | 123% |
| N#C/C(=C\c1ccc2c(c1)OCO2)n1nnc2ccccc21 | 10.9% | 8.93% (active) | 9.39% (active) | 28.7% | 0.341% (active) | -2.71% (active) | 14% | 17.1% | 6.58% (active) | -38% (active) | 14.2% | 25.8% | -31.9% (active) | -44.8% (active) | 22.9% | -5.56% (active) | -61.4% (active) | 64.4% | 2.76% (active) |
| CN1CCN(c2ccc(Nc3ncc(Cl)c(NC[C@@H]4CCCO4)n3)cc2)CC1 | 15.8% | 8.99% (active) | 35.9% | 7.27% (active) | 13.2% | 3.21% (active) | 25.6% | 22.8% | 26% | 23% | 27.2% | 27.4% | 17.8% | -31.7% (active) | 24.6% | 31.3% | -6.55% (active) | 44.7% | 21.7% |
| CN(C)CN1CCN(c2ccc3nc(-c4ccc5nc(-c6ccc(C(F)(F)F)cc6)[nH]c5c4)[nH]c3c2)CC1 | 55.6% | 64.2% | 87.1% | 57.6% | 10.6% | 75.8% | 42.1% | 83.8% | 78.5% | 45% | 11.6% | -4.2% (active) | 63.1% | 50.3% | 67.8% | 60.7% | 65.8% | 40.7% | 32.2% |
| CCn1nc(C#Cc2c(C)ccc3c(Nc4ccc(Cl)cc4)nccc23)c2c(N)ncnc21 | 18.4% | 14.8% | 29.2% | -0.0802% (active) | 10.6% | 13.6% | -15.4% (active) | 16.8% | 14.1% | 34.9% | 12.8% | -40.6% (active) | 8.63% (active) | -4.58% (active) | 17.5% | 4.88% (active) | -31.6% (active) | -9.69% (active) | 5.1% (active) |
| COc1cc2cc(Oc3ccc(NC(=O)Nc4cc(C(F)(F)F)cc(C(F)(F)F)c4)cc3)c(C)nc2cc1OCCN1CCCCC1 | -73.3% (active) | 22.1% | -87.1% (active) | -50% (active) | -78% (active) | 42.2% | -53% (active) | -64.9% (active) | -83.6% (active) | -95% (active) | -49.3% (active) | -86.2% (active) | -97.3% (active) | 31.8% | -49.3% (active) | -81.8% (active) | -94% (active) | -47.4% (active) | -79.6% (active) |
| Cc1cc(Cl)nc(N(CCCNc2ccnc3cc(Cl)ccc23)Cc2ccccn2)n1 | 33.6% | 65% | 68.7% | 64% | 48.7% | 30.6% | 40% | 56.1% | 47.4% | 66.2% | 4.3% (active) | 73.2% | 53.4% | 41.8% | 74.6% | 38.9% | 38.9% | 53.5% | 44.4% |
| Cc1[nH]c(-c2nc3ccccc3[nH]2)c(C)c1C(=O)NNc1ccc(Cl)cc1 | 91% | 84.1% | 89.6% | 98.7% | 103% | 90.6% | 80.9% | 93.1% | 94.7% | 105% | 94.1% | 94.5% | 79.2% | 103% | 95.3% | 109% | 95.7% | 91% | 102% |
| C=CC(=O)Nc1cccc(C)c1Nc1cc(-c2cccnc2Cc2c(C)c(OC)cc(OC)c2C)ncn1 | 54.4% | 46.1% | 50.7% | -38% (active) | 4.5% (active) | 22.8% | -17.4% (active) | 8.38% (active) | 16% | 11.4% | -11.1% (active) | 66.1% | 21.4% | -0.169% (active) | 6.81% (active) | 43% | 3.02% (active) | 21.4% | 53.4% |
| CCCCCCCC/C=C/CCCCCCCC1=NCC[N+]1(CCO)CCO | 67.9% | 71.1% | 83.8% | 74.8% | 42.7% | 46.4% | 29% | 81.9% | 72.3% | 78.9% | 32.7% | 96.2% | 56.6% | 50.1% | 75.2% | 79.6% | 90.3% | 104% | 71.4% |
| CC(C)(C)Nc1c(-c2c3ccccc3cc3ccccc23)nc2ccccn12 | 77.4% | 83.9% | 71.2% | 65.1% | 77% | 45% | 59.1% | 49.4% | 72% | 92.7% | 42% | 80.6% | 80.7% | 82.4% | 82.9% | 69.7% | 78.2% | 75.5% | 70.3% |

— PubChem BioAssay (NCI)
